Rab9 prom act = Rab9 promoter activation; Huh7 Rab9 promoter-luciferase reporter, luminescence, 24 h; Potency, µM (series often up to 9.22 µM), for inactives: at the highest dose activation, negative = inhibition, hits mostly activators; 320,000 compounds, 2.8% hits; note: % of control where 0% means no effect; nearly all actives have a fitted effect of over 60% in size
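Promoter activation is measured as luciferase luminescence in Huh7 cells stably transfected with a Rab9 promoter–luciferase construct, following 24 h compound exposure at 37 °C and 10 min reagent incubation at ambient temperature.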
FLuc modulator = inhibits or activates purified firefly luciferase, miR-21 counter-screen | Potency, µM (series often up to 57.5 µM), without a hit: top-dose activity change, negative = inhibition, actives largely listed as inhibitors | purified FLuc, Km substrates, luminescence inhibition | 360,000 compounds, 6.9% hits | AID 588342 | P08659;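 note: plate controls were vehicle for no effect and reference inhibitor for full effect; nearly all actives have a fitted effect of over 55% in size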
Target sequence (P08659 whole entry, looked up): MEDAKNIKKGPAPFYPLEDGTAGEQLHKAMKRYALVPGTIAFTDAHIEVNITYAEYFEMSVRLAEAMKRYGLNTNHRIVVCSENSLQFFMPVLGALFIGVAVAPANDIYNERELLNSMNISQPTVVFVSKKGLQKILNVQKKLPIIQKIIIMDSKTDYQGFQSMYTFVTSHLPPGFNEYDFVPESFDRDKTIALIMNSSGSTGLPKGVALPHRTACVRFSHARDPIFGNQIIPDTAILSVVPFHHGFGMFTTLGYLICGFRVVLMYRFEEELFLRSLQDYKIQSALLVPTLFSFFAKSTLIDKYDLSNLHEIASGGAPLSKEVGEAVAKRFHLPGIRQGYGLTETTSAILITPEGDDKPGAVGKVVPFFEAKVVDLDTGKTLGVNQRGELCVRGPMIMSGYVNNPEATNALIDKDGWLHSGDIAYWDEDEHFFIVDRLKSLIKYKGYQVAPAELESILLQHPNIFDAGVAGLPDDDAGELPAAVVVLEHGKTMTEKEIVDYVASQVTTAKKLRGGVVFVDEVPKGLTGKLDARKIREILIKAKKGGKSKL
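Purified P. pyralis luciferase (10nM final) with 10uM D-luciferin and 10uM ATP (Km levels) in 50mM Tris acetate pH 7.5, 10mM Mg acetate, 0.01% Tween-20, 0.05% BSA; qHTS 6-point titration, ~60 µM downward; luminescence read.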
NPC1 prom act = activators of NPC1 promoter | Huh7 NPC1 promoter luciferase reporter, 24 h | Potency, µM (series often up to 9.22 µM), for the others: at the highest dose activation, hits mostly activators | 320,000 compounds, 2.4% hits; note: % of control where 0% means no effect; nearly all actives have a fitted effect of over 60% in size
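Cells: Huh7 expressing luciferase under the NPC1 promoter, 1500/well. Seeded 2 h, compound added, incubated 24 h at 37 °C. Luciferase reagent, 10 min ambient, then luminescence.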
SMN2 splice enh = increases expression of the SMN2 splice variant; HEK293 SMN2-luciferase splicing reporter, luminescence, 30-36 h; Potency, µM (titrated, usually from 46.1 µM), for inactives: at the highest dose activity change, positive = activation, actives largely listed as activators; 210,000 compounds, 2.8% hits; AID 1458; note: % of control where 0% means no effect; nearly all actives have a fitted effect of over 55% in size
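HEK293 cells carry an SMN2 minigene-luciferase reporter in which exon 7 inclusion puts luciferase in frame. Cells were seeded at 2000 cells/well, attached for 10-12 hours, then exposed to compounds for 30-36 hours at 37C before ONE-Glo luminescence.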
ELG1 genotoxic = induces genotoxicity in HEK293T cells with luciferase-tagged ELG1. HEK293T ELG1-luciferase reporter, luminescence, 16 h. Potency, µM (doses to about 46 µM), inactives show top-dose activity change, positive = activation, actives largely listed as activators. 330,000 compounds, 1.3% hits. AID 504466; note: % of control where 0% means no effect; nearly all actives have a fitted effect of over 60% in size
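Genotoxic stress is detected as increased luminescence from luciferase-tagged ELG1 in HEK293T cells, measured with ONE-Glo after a 16 hr treatment at 37 °C.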
* = called active by the depositor; ? = inconclusive; nt = no result given; [ ] = another dose, or the depositor's remark. In the library only some 7.4% were active in any assay of this set; here they are far more common. Calls come from the whole dose curve; as a rule, active = well fitted curve in the direction sought with a large enough effect; inconclusive = small, poorly fitted or top-dose-only effect, or another doubt; inactive = no such curve, though single readings can be large; an effect the other way counts as inactive or inconclusive. Potency is the fitted concentration of half-maximal effect.

SMILES	Rab9 prom act	FLuc modulator	NPC1 prom act	SMN2 splice enh	ELG1 genotoxic
C/C(=N\NC(=O)c1c[nH]c2ccccc12)c1ccc2c(c1)OCO2	28%	27µM*	3%	17%	8%
O=C(NCc1cccc(F)c1)c1cccc(NC(=O)c2nsc3ccccc23)c1	nt	8.5µM*	nt	nt	nt
COc1cc(/C=C(\C#N)c2ccccn2)ccc1OCc1ccccc1Cl	2%	-16%	-1%	nt	-2%
O=C(O)Cn1cc(/C=c2/sc3nc4ccccc4n3c2=O)c2ccccc21	-3%	11µM*	-1%	17%	0%
O=c1oc(Nc2ccccc2F)nc2ccccc12	?	9.5µM*	?	nt	?
COc1cccc(C(=O)NCC(=O)OCc2ccc(F)cc2Cl)c1	-7%	17µM*	0%	-2%	1%
CCOc1ccccc1NC(=O)C1=C(C)Nc2ncnn2C1c1ccco1 (stereo not given)	nt	-2%	nt	nt	nt
O=[N+]([O-])c1ccc2c(c1)S(=O)(=O)C=C2	-43%[46.1 µM]	nt	-34%[46.1 µM]	nt	nt
Cc1nn(C)c2c1c(-c1ccccc1)cc(=O)n2CC(=O)NC(C)C	nt	-2%	nt	nt	nt
NC(=O)C1CCN(c2nc(-c3ccc4c(c3)OCO4)cs2)CC1	nt	19µM*	nt	nt	nt
Cc1noc(-c2ccc(C(F)(F)F)cc2)c1NC(=O)Nc1ccc(Cl)cc1	-10%	1%	-1%	nt	-12%
Cc1ccc(NCc2nnc(SCC(=O)N3c4ccccc4Sc4ccccc43)o2)c(C)c1	-7%	2%	0%	-7%	-9%
Clc1ccccc1Nc1ncnc2c1nc1n2CCCCC1	nt	17µM*	nt	nt	nt
Cc1ccc(CN2CCSc3ccc(C(=O)Nc4ccc(C)cc4)cc32)cc1	nt	21µM*	nt	?	nt
Cc1cccc(NC(=S)c2nc3ccccc3s2)c1	?	3µM*	?	18µM*	?
Cc1ccc(Nc2nc3nonc3[nH]c2=O)cc1C	26%	12µM*	18%	13%	7%
Cc1nc(Nc2ccc(C(=O)O)cc2)sc1-c1ccccc1	?	0.17µM*	1.3µM*	nt	?
COc1ccc(O)c(/C=N/NC(=S)Nc2cccc(S(=O)(=O)N(C)C)c2)c1	-24%	11µM*	-12%	-59%	11%
CSc1nnc(NC(=O)c2ccco2)s1	22%	-19%	?	nt	17%
S=C(Nc1ccc(Cl)cc1)N1CCN(Cc2ccccc2)CC1	2%	19µM*	-3%	-10%	-3%
O=C(CSc1nnc(NCc2ccccc2)s1)c1ccco1	10%	15µM*	17%	9%	5%
CCOc1cc(/C=N/NC(=O)c2cccnc2)ccc1O	-6%	-2%	-5%	nt	-1%
COc1cc(/C=C/C(=O)OCC(=O)Nc2oc(C)c3c(C)n[nH]c(=O)c23)ccc1OC(F)F	-2%	9%	-6%	nt	6%
COC(=O)C(C)n1cnc2c(nnn2-c2ccccc2)c1=O (stereo not given)	4%	-2%	5%	nt	6%
O=C(Nc1cccc(-c2cn3ccccc3n2)c1)c1cc2ccccc2oc1=O	?	1.5µM*	?	?	17%
SMILES	Rab9 prom act	FLuc modulator	NPC1 prom act	SMN2 splice enh	ELG1 genotoxic
COc1cc(SC)ccc1C(=O)OCC(=O)NC1CCCCC1	-7%	-4%	-3%	-10%	-9%
CN(CC(=O)Nc1cccc(F)c1)C(=O)c1ccccc1OCC(=O)Nc1cccc(C(F)(F)F)c1	-4%	3%	2%	nt	1%
O=C(Nc1nc(-c2ccccn2)cs1)C1CC1	?	?	?	?	0%
O=C(O)c1c(NC(=O)c2cccc3ccccc23)sc2c1CCC2	-5%[1.84 µM]	?	9%	4%	-19%
Clc1ccccc1/C=N/Nc1cc(N2CCOCC2)ncn1	?	?	?	nt	14%
Cc1nn(Cc2ccccc2)c(C)c1NC(=O)c1cc(C(C)C)on1	nt	-2%	nt	-19%	nt
Cc1cc(C)cc(OCc2ccc(C(=O)NN)o2)c1	-3%	-2%	0%	nt	-1%
CN1C(=O)S/C(=C/c2ccc(OCc3cccc(C(=O)O)c3)cc2)C1=O	0.28µM*	2.7µM*	0.4µM*	nt	?
